Source: PubChem BioAssay (NCI)
Where “and” joins values, the source holds several entries; their conditions need not be identical. Equal values may be shown once. The panel holds about 79,000 compounds, 15% with a hit somewhere; the sample as a whole holds those more often. A number with no mark means an inactive call. Calls of active or inactive are those of the source. No stated cut-off is given here; in the data, active means growth inhibition above about 70%; inactive means the rest.

How the values were obtained:
[1] = NCI Yeast Anticancer Drug Screen. Data for the rad50 strain (AID 155);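 further: 0% = growth of vehicle-only cultures of the same strain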; settings: S. cerevisiae rad50 strain growth inhibition; at 50.0 µM; stronger effect = higher value
Outline: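 Vehicle-treated cultures provide the reference for the growth inhibition reported for compound-exposed, repair-deficient yeast.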

[2] = NCI Yeast Anticancer Drug Screen. Data for the mec2-1 strain (AID 157); settings: S. cerevisiae mec2-1 strain, at 50.0 µM, stronger effect = higher value
Outline: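 Strain: mec2-1 (DNA repair/cell cycle alteration). Compound exposure, then growth measured; inhibition expressed relative to vehicle.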

[3] = NCI Yeast Anticancer Drug Screen. Data for the sgs1 mgt1 strain (AID 161);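 further: 0% = growth of cultures given vehicle only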; settings: S. cerevisiae sgs1 mgt1 strain, at 50.0 µM, stronger effect = higher value
Outline: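 Inhibition of yeast growth, normalised to vehicle-treated controls, is reported for a strain bearing genetic alterations in DNA damage repair.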

[4] = NCI Yeast Anticancer Drug Screen. Data for the cln2 rad14 strain (AID 165);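 further: 0% = growth equal to vehicle treated cultures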; settings: S. cerevisiae cln2 rad14 strain, at 50.0 µM, stronger effect = higher value
Outline: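 Compounds are applied to the cln2 rad14 yeast strain, and growth is then compared with that of vehicle-treated cultures to give inhibition.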

[5] = NCI Yeast Anticancer Drug Screen. Data for the bub3 strain (AID 167); settings: S. cerevisiae bub3 mutant strain, at 50.0 µM, stronger effect = higher value
Outline: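 Mutant yeast screening strain plus compound; vehicle-treated cultures serve as the 0% inhibition reference.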

[6] = NCI Yeast Anticancer Drug Screen. Data for the mlh1 rad18 strain (AID 175); settings: S. cerevisiae mlh1 rad18 strain growth inhibition; at 50.0 µM; stronger effect = higher value
Outline: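 Read-out is yeast growth inhibition, calculated against vehicle-only controls. The compound was applied to a strain engineered with DNA damage repair alterations.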

Compound	growth inhibition [1]	growth inhibition [2]	growth inhibition [3]	growth inhibition [4]	growth inhibition [5]	growth inhibition [6]
COc1ccc(C(N)Cc2cc(OC)c(OC)c(OC)c2)cc1 (configuration not stated)	-14.9%	6.1%	2.9%	-10.5%	7.8%	-8.6%
CCOP(=O)(OCC)C(C)(C)OC(=O)NC(F)(F)F	-18.7%	-15.2%	-2.25%	5.25%	-10.1%	3%
CCC(Br)C(N)=O (configuration not stated)	-9.25%	3.2%	-6.9%	-59.5%	-4.25%	-1%
CCCCC(Br)C(=O)OCC (configuration not stated)	26.1%	6.55%	-26.5%	-11.6%	10.9%	11.8%
O=C(O)C(O)C(O)C(O)C(O)C(O)C(O)CO.[Cd] (configuration not stated)	29.4% and 27.9%	15.2% and 26.5%	20.2% and 20.4%	19.4% and 28.7%	4.6% and -7.8%	-1.55% and 0.55%
CCC1C2CC3C4N(C)c5ccccc5C45CC(C2C5O)N3C1O (configuration not stated)	20.9% and -6.8% and -4.75%	-7.75% and 5.2% and -40.8%	-16.9% and 15.7% and -14.2%	-17.9% and -3.4% and -0.6%	13.6% and -10.1% and -32.2%	-11.4% and -41% and -23.6%
Cc1ccc(CCl)c(O)c1	-25.7%	-14.6%	-6%	-12.5%	7.1%	-0.8%
O=C1C=C2c3ccccc3CC(C(=O)O)C2CC1 (configuration not stated)	-20.5%	-14.2%	-3.45%	-22.9%	2.3%	9%
COC1C(O)C(C)OC(O[C@@H]2C[C@H]3CC[C@@H]4[C@H](CC[C@]5(C)[C@@H](C6=CC(=O)OC6)CC[C@]45O)[C@@]3(C)[C@H](O)C2)C1O (some centres not stated)	1.4%	-12.5%	-3.55%	-6.35%	1%	3.8%
CCOC(CNC(=O)c1ccc(S(=O)(=O)F)cc1)OCC	-4.4%	27.6%	22.1%	-5.9%	42.8%	26.4%
[Co+2].[Co+2].[O-]CCCN=Cc1ccccc1[O-].[O-]CCCN=Cc1ccccc1[O-]	53.5%	46%	60.8%	-5.1%	30.6%	58.1%
CCCCCCNCCc1cnc[nH]1	12.8%	3.1%	15%	17.5%	2.75%	-68.7%
C[C@]12CC[C@H]3[C@@H](CCC4=CC(=O)CC[C@@]43C)[C@@H]1CC[C@@H]2OC(=O)c1cccc2c(=O)c3ccccc3[nH]c12	30.6%	73% (active)	82.1% (active)	34.2%	71.2% (active)	4.1%
O=[N+]([O-])c1ccc(Cl)c(Cl)c1	20.9%	-4.6%	-8.5%	-37.5%	-5%	26.1%
CC(C)CCCC(C)[C@H]1CCC2[C@@H]3CCC4Cc5nc6c(nc5C[C@]4(C)C3CC[C@@]21C)CC1CC[C@@H]2C(CC[C@@]3(C)C2CC[C@@H]3O)[C@@]1(C)C6 (some centres not stated)	-7.05%	-37.7%	-12%	-7.9%	12.8%	7.95%
C=C(C)C1(CC(C)C)C(=O)NC(=O)NC1=O	7.4% and 2.9%	6.4% and 0.4%	-7.55% and 1.75%	2.3% and -2.6%	-14.8% and 8.15%	-5.9% and -4.3%
CCC(=O)O[C@H]1CC[C@H]2[C@@H]3CCC4=C/C(=N/NC(=O)c5cccc6c(=O)c7ccccc7[nH]c56)CC[C@]4(C)[C@H]3CC[C@]12C	13.7%	15.5%	-16.4%	-8.75%	-17.2%	-7.95%
COC(=O)C1C2CC3c4c(c5ccc(OC)cc5n4[N+](=O)[O-])CCN3CC2CC(OC(=O)c2cc(OC)c(OC)c(OC)c2)C1OC (configuration not stated)	-14%	-50.5%	-34.4%	-17.9%	-22.2%	-3.9%
N#CC(C#N)=Cc1ccco1	-7.95%	6.15%	24.7%	-42.4%	-3.85%	5.5%

Compound	growth inhibition [1]	growth inhibition [2]	growth inhibition [3]	growth inhibition [4]	growth inhibition [5]	growth inhibition [6]
CCCCNCCc1cccnc1	33.5%	13.8%	20.8%	23.7%	0.8%	15.9%
C/C=C/C(C)C1(CC)C(=O)NC(=S)NC1=O (configuration not stated)	8.8%	9.65%	9%	10.6%	-11.3%	-13.1%
O=[N+]([O-])NC1=NCCN1CCO	-8.85%	-3.95%	-2.15%	-16.6%	-26.1%	-18.9%
O=C(O)c1cccc(P(=O)(O)O)c1	14.3% and 9.3%	-19.3% and -12.9%	-5.25% and 17.4%	2.35% and 28.6%	-4% and -10.6%	2.55% and -0.35%
CC1COC(Nc2cccc3c2CCCC3)=N1 (configuration not stated)	-10.1%	-13.7%	-10.6%	-34%	-8.1%	3%
CC(C)(C)c1cc(O)ccc1O	22.5%	-1.55%	-29.1%	-0.25%	-25.7%	24.5%
COC(=O)C1C(=O)CC2N(C)C1C(C)(C)C2(C)C (configuration not stated)	47.9%	21.4%	60.6%	4.8%	38.4%	56.1%
[C-]#[O+].[C-]#[O+].[C-]#[O+].[C-]#[O+].[W].c1ccc([PH+](CC[PH+](c2ccccc2)c2ccccc2)c2ccccc2)cc1	-2.9%	5.2%	-10.4%	-8%	-7.5%	8.95%
NC(=O)OCCc1c2ccccc2nc2ccccc12	19.6% and 47.6%	3.75% and 51.5%	11.5% and 49.9%	2.6% and 42.4%	8.15% and 34.1%	16.1% and 64.5%
O=S(=O)(Cl)OO/C=C\OOS(=O)(=O)Cl	18.2%	2.8%	12.7%	-19.2%	11%	-1.65%
Cc1ccc(Cl)c([N+](=O)[O-])c1	-23.7%	-52.5%	-30.4%	-3.25%	-20.1%	-9.75%
CCN1CCCc2cc3c(C(F)(F)F)cc(=O)oc3cc21	-6.3%	-12.4%	-10%	-4.05%	-6.45%	-11.8%
CN(C)P1(=S)NCC(C(C)(C)C)CO1 (configuration not stated)	10.2%	-40.1%	-10.9%	11.2%	18.5%	-43.4%
COCC#CCN(C)C	-7.75%	-8.3%	-13.8%	2.85%	9.95%	-9.4%
NC(=O)COc1ccc([As]=O)cc1 (configuration not stated)	-1.9%	-14.9%	-11.9%	-48.8%	-33.3%	-15.8%
CC([NH-])C[NH-].[NH2-].[NH2-].[Pt+4] (configuration not stated)	17.1%	-5.65%	-10.3%	-6.25%	5.8%	-12.3%
CC1(C)CCC(C)(C)c2c1ccc(O)c2Cc1c(O)ccc2c1C(C)(C)CCC2(C)C	3.55%	-30.8%	-39%	-17.2%	-41.2%	-6.8%
CC(=O)OC1OC(CS[As](C)CCO)C(OC(C)=O)C(OC(C)=O)C1OC(C)=O (configuration not stated)	12.8%	-16.9%	-15.3%	-8%	-0.85%	-9.55%
